TRHR PAM – qHTS for Small Molecule Agonists and Allosteric Enhancers of Human TRH Receptor: Primary Screen for Enhancers. AID 493056, 2011. Thyrotropin-releasing hormone receptor (Homo sapiens), P34981. TRHR cells, fluo-8 calcium fluorescence, EC20 TRH enhancement. 360,000 compounds, 0.66% hits. enhancement, % at 2 µM; in the data active = enhancement above about 30%; note: 0% is about no effect
Target sequence (P34981 whole entry, looked up): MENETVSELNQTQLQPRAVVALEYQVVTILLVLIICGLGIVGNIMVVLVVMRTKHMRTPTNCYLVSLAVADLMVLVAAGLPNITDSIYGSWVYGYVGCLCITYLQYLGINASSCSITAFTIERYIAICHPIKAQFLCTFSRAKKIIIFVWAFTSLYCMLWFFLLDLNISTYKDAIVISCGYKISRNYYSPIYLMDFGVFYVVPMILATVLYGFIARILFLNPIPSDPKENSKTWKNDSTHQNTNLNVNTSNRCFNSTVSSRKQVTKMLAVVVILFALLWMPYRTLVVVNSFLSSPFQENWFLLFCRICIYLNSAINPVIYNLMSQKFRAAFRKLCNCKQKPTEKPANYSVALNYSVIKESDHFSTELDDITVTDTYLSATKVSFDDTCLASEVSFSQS
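TRHR-expressing cells loaded with fluo-8 calcium dye were read kinetically (ex 480/em 530) during compound addition, then stimulated with an EC20 of TRH (10 nM final). Enhancement of the Gq-mediated intracellular calcium response was scored.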
TRHR ag – qHTS for Small Molecule Agonists and Allosteric Enhancers of Human TRH Receptor: Primary Screen for Agonists; activation, % at 2 µM; 360,000 compounds, 0.18% hits; Thyrotropin-releasing hormone receptor (Homo sapiens), P34981; TRHR cells, calcium flux fluo-8, FDSS agonist mode; AID 493084, 2011; note: 0% is about no effect
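TRHR-expressing cells, plated overnight in medium with 10% serum, were loaded with fluo-8 calcium dye at room temperature. After a 10 s baseline, library compound was pin-added and calcium release was recorded kinetically (ex 480/em 530) as agonist response.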
D1 ag – Allosteric Agonists of the Human D1 Dopamine Receptor: qHTS | D(1A) dopamine receptor (Homo sapiens), P21728 | HEK293 T-REx D1 cells, calcium flux, agonist mode | activation, % at 2 µM | 360,000 compounds, 1% hits | AID 504660, 2011; note: 0% is about no effect
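Agonism was scored from calcium flux recorded over 180 s (1 read/s) after pintool compound addition, following a 10-cycle baseline. Cells were inducible force-coupled HEK293 TREx D1, plated overnight at 30 C and loaded with no-wash calcium dye.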
Epigenetic reg – Quantitative High-Throughput Screen for Regulators of Epigenetic Control; Potency, µM (doses to about 53.9 µM), without a hit: at the highest dose GFP activation, actives largely listed as activators; AID 1865, 2009; murine LDR cells, GFP reporter derepression, 30 h; 280,000 compounds, 0.2% hits; active = well fitted activation curve with a large enough effect; inconclusive = small, poorly fitted or top-dose-only effect; note: potency is the fitted concentration of half-maximal effect; % of control where 0% means no effect; nearly all actives have a fitted effect of over 60% in size
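Murine LDR cells carrying a silenced, genomically integrated CMV-driven GFP reporter were exposed to compound for 30 hours at 37 C. After PBS washes, GFP-positive cells (20–120 um objects) were counted by laser-scanning microplate cytometry.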
D1 PAM – Potentiators of Human D1 Dopamine Receptor: qHTS. HEK293 TREx D1 cells, calcium flux, dopamine EC20 potentiation. D(1A) dopamine receptor (Homo sapiens), P21728. potentiation, % at 10 µM. 360,000 compounds, 0.036% hits; in the data active = potentiation above about 30%; note: 0% is about no effect
D1 antagonist – Antagonist of Human D 1 Dopamine Receptor: qHTS; HEK293 TREx D1 cells, calcium flux, dopamine EC80; stronger effect = lower value; activity change, negative = inhibition, % at 10 µM; 360,000 compounds, 3.2% hits; AID 504652, 2011; in the data active = activity change below about -30%; note: % is set by controls: 0 for no effect and ±100 for the full control effect
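Allosteric or orthosteric antagonism assessed as attenuation of the calcium response to EC80 dopamine, added 180 s after compound, in induced HEK293 Trex D1 cells loaded with no-wash calcium dye.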
Numbers without * were called inactive; ? = inconclusive; / = no result shown; ! = repeats disagree; [ ] = remark or other dose. An excerpt weighted towards active compounds, which were near 4.6% of everything screened. Cut-off read from the data, not from the text of the source, unless noted: active = activation above about 30%; inactive = the rest.

SMILES	TRHR PAM	TRHR ag	D1 ag	Epigenetic reg	D1 PAM	D1 antagonist
Cc1nn(C(=O)c2c(F)cccc2F)c(C)c1S(=O)(=O)N1CCCCCC1	0.6	0.0	4.2	0.0%	-3.5	-62.6*
COc1ccc(N2CCN(Cc3nc4ccccc4c(=O)[nH]3)CC2)cc1	-3.7	-1.0	1.7	-1.1%	-6.2	-7.5
CSCC[C@H](NC(=O)OC(C)(C)C)c1nnc(SCc2cccc(F)c2)o1	2.7	0.8	3.3	-1.1%	-4.3	-27.9
O=C(CSc1nccn1-c1ccc(Cl)cc1)Nc1ccc2c(c1)OCO2	1.4	-0.9	5.2	-2.2%	-10.5	-49.3*
CO[C@@H]1/C=C\CC(=O)N[C@@H](C)C(=O)OC[C@@H](OC)[C@H](C)CCCC(=O)OC[C@H]1C	/	/	/	1.1%[10.1 µM]	/	/
COc1ccc(C2CC(Cn3cc(C#N)c(=O)n(C)c3=O)ON2C)cc1 (centres undefined)	14.2	0.2	-0.1	-1.4%	-7.8	-33.6*
Cc1cc2ccccc2c(=O)n1CC(=O)Nc1ccc2c(c1)OCCO2	30.6*	-0.1	1.1	0.0%	-2.2	-2.8
O=S(=O)(c1ccc(SCc2ccc(Cl)cc2)nc1)N1CCCC1	-2.7	1.4	11.4	/	-5.3	-32.7*
Cc1ccc(-c2cc(C(=O)OCC(=O)c3ccccc3)c3cccc(Cl)c3n2)cc1	-3.5	1.3	4.7	-0.9%	0.1	2.9
O=C(Nc1ccc(Cl)cc1Cl)C1CCC(=O)N1Cc1ccccc1Cl (centres undefined)	0.7	-0.5	37.2*	1.3%	-0.5	9.2
COc1cc(/C=N\NC(=O)CC#N)ccc1OC/C=C/c1ccccc1	-8.5	-0.1	-0.9	/	-8.7	-38.5*
COc1cc(/C=C2\SC(=S)N(N3CCOCC3)C2=O)cc(OC)c1OC	-5.6	1.5	7.6	0.0%	16.7	-13.1
CNc1ccc(C(=O)OCC(=O)Nc2ccnn2C(C)C)cc1[N+](=O)[O-]	-2.8	0.1	3.5	/	-6.2	-42.1*
CCc1ccc(NC(=O)c2sc3nc(C)cc(C)c3c2NC(=O)c2ccccc2OC)cc1	39.9*	0.0	-0.2	0.0%	-2.1	0.2
COCCNC(=S)N(CCc1c(C)[nH]c2ccc(F)cc12)Cc1cccs1	-7.4	0.6	14.9	14.1%	-2.2	-37.7*
CCNC(=S)N(Cc1ccccc1)Cc1nc2ccccc2c(=O)[nH]1	-6.9	-0.5	6.0	0.0%	-12.0	-30.6*
CC(=O)Nc1ccc2c(c1)OCCOCCOc1cc(NC(C)=O)ccc1OCCOCCOCCO2	-22.7	-0.9	1.3	1.4%	-3.5	-70.2*
Cc1cc(CNC(=O)CC2C(=O)NCCN2Cc2ccccc2)nn1C (centres undefined)	3.4	0.0	1.2	/	-0.5	0.1
NC(=O)c1nsc(C(=O)N(c2ccccc2F)C(C(=O)NCc2ccc(F)cc2)c2ccc(O)cc2)c1N (centres undefined)	30.1*	1.1	9.5	/	-1.2	7.1
c1ccc(CCCNc2ncnc3nc[nH]c23)cc1	-1.9	-0.1	192.6*	7.8%	1.9	-56.7*
CC(C)c1ccc(C(O)c2nc3ccccc3n2C)cc1 (centres undefined)	3.1	-1.4	10.6	/	1.7	-36.1*
Cc1ccc(C(=O)Nc2ccc3oc(-c4ccc(C(C)(C)C)cc4)nc3c2)cc1	3.4	1.4	29.1	-0.8%	0.8	2.4
O=C1c2cccc3cc([N+](=O)[O-])cc(c23)C(=O)N1CCN1CCCC1	-4.5	0.2	1.1	6.7%	9.8	7.3
O=C(Cn1ncn2cccc2c1=O)NCc1cccc(Br)c1	1.3	-0.3	1.3	-2.8%	-0.2	2.2
Cc1ccc(CNC(=O)c2sc3nc(C)cc(C)c3c2-n2cccc2)cc1	-6.6	0.5	2.8	6.9%	-1.4	-3.3
SMILES	TRHR PAM	TRHR ag	D1 ag	Epigenetic reg	D1 PAM	D1 antagonist
Cc1cc(OC(=O)c2c(Cl)cc(Cl)cc2Cl)nc(C)n1	-2.2	-0.8	1.4	-0.2%	1.9	14.7
COC(=O)c1ccc(Cl)cc1NC(=O)N(Cc1ccc(OC)cc1)C1CCN(C(C)=O)CC1	-4.7	3.1	1.9	-1.2%	1.9	12.5
Cc1ccc(C(=O)Nc2ccc3c(c2)N(C)C(=O)c2ccccc2S3)cc1	-2.3	0.0	4.9	-1.3%	-4.5	-11.4
COCc1cc(CN2CCCC(C(=O)Nc3ccc(-c4ccco4)cc3)C2)ccc1OC (centres undefined)	22.4	0.5	1.9	/	3.8	-30.1*
COc1cccc(-c2cc(C(F)(F)F)nc(NCCc3ccc(OC)c(OC)c3)n2)c1	-4.9	1.1	10.7	0.3%	0.5	-52.8*
CCN1C(=S)SC(=O)C1=C1C=C(C)N(CCOC)C(C)=C1	-4.4	14.1	45.0*	7.8%	4.9	9.7
COc1ccc2c(c1)C(=O)[C@@H](OC(=O)NCc1ccco1)[C@H](c1ccc(OC)c(Br)c1)O2	/	/	/	1.1%	/	/
CCOC(=O)c1cn(Cc2ccc(C)cc2)nn1	3.2	0.1	5.5	7.3%	2.6	-4.5
CC12CCC(C(=O)N(c3ccccc3Cl)C1=O)C2(C)C (centres undefined)	33.9*	0.2	2.4	-0.9%	-1.6	6.0
Cc1ccc(Cl)cc1NC(=O)COC(=O)c1ccccc1O	-2.1	0.3	1.9	0.0%	6.7	0.2
COc1ccc2[nH]c(=O)c(CN(Cc3cccnc3)C(=O)Nc3ccccc3)cc2c1	-2.2	-0.5	0.3	0.0%	-4.3	-37.0*
CCOC(=O)c1ccc(NC(C)=O)c([N+](=O)[O-])c1	-3.2	0.2	4.5	-0.3%	11.1	-0.7
Cc1noc(C)c1C(=O)OCC(=O)c1cc(C)n(Cc2ccccc2Cl)c1C	-5.5	-0.3	6.0	-1.0%	-11.7	-37.5*
CCOC(=O)Cc1nnc(NC(=O)c2ncn[nH]2)s1	-0.4	0.5	6.1	0.0%	-2.4	21.2
CCOc1cc(/C=N/NC(=O)c2ccncc2)ccc1OC(=O)c1ccc([N+](=O)[O-])cc1	-3.7	-0.1	2.1	0.9%	-9.4	-13.6
CCOC(=O)C(NC(=O)Nc1ccc(F)cc1F)(Oc1ccc(F)cc1)C(F)(F)F (centres undefined)	6.0	0.7	1.8	0.0%	-0.1	-85.2*
O=C(CN1CC(=O)Nc2ccccc21)Nc1ccc(F)c(F)c1	9.0	-2.2	1.0	-3.6%	-14.8	-39.3*
O=C(Nc1ccc(S(=O)(=O)N2CCCCCC2)cc1)c1[nH]ncc1[N+](=O)[O-]	0.2	0.1	7.3	/	-6.0	-33.6*
Cc1ccc(CS(=O)(=O)CCC(=O)NCCc2ccccc2)cc1	-3.5	-0.7	0.0	/	1.2	-14.3
COc1ccc(C2=NOC(COc3ccc([N+](=O)[O-])cc3)C2)cc1 (centres undefined)	0.6	0.2	8.6	1.1%	-10.2	-32.4*
N=c1oc2ccccc2cc1C(=O)Nc1ccccc1	-2.1	0.0	7.8	/	-0.1	18.1
C#CCOCCOCCOCCNc1nc(N2CCOCC2)nc(N2CCN(C(=O)[C@H](CCCCN)n3cc([C@@H](N)C(C)CC)nn3)CC2)n1 (some centres undefined)	1.6	0.5	6.4	4.1%	-2.8	-35.3*

Assay outcomes as filed in PubChem.
